The source of these data is PubChem BioAssay (Tox21).

Where “and” joins values, the source holds several entries; their conditions need not be identical. Equal values may be shown once. Records with an inconclusive call do not appear. Some compounds were tested as several samples or in several runs, with calls that do not always agree. Calls of active or inactive are those of the source. Unless noted, the call rests on the fitted dose curve; in most records, active means well fitted curve in the direction sought with a large enough effect in the repeat runs; inconclusive means weak or mixed curves; inactive means no such curve, though single readings can be large; an effect the other way counts as inactive or inconclusive.

A short description of assay [1]: qHTS assay to test for compound auto fluorescence at 535 nm (green) in HEK293 cells (AID 720680). In general terms: In qHTS, concentration-response curves come from the screen itself.
The nature of assay [2]: qHTS assay to test for compound auto fluorescence at 460 nm (blue) in HEK293 cell free culture (AID 720681). The procedure, abridged:
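Compounds were added to cell-free DMEM with 10% FBS and fluorescence read directly. The blue channel used 405 nm excitation and 460 nm emission, with triamterene as the reference fluorophore.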

Assay [3] in a line: qHTS assay to test for compound auto fluorescence at 535 nm (green) in HEK293 cell free culture (AID 720682). The method, boiled down: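 Measurement is a direct plate read of green fluorescence (485 nm in, 535 nm out) after compound addition to serum-supplemented DMEM lacking cells, with fluorescein used to express intensities.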
Assay [4] can be described thus: qHTS assay to test for compound auto fluorescence at 590 nm (red) in HEK293 cell free culture (AID 720683). The procedure, abridged: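 Cell-free wells of DMEM with 10% FBS received compound, and intrinsic fluorescence was read at excitation/emission 540/590 nm. Values expressed as equivalence to Rose Bengal sodium.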
A short description of assay [5]: qHTS assay to test for compound auto fluorescence at 590 nm (red) in HepG2 cell free culture (AID 720684). The method, boiled down:
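Rose Bengal sodium served as the reference for red signal. Test compounds were dispensed into serum-containing MEM (10% FBS) without cells, and plates were read at 540/590 nm.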

Assay [6] can be described thus: qHTS assay to test for compound auto fluorescence at 460 nm (blue) in HepG2 cell free culture (AID 720685). The procedure, abridged:
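Cell-free plates of MEM plus 10% FBS received 23 nL compound or DMSO vehicle; blue-channel (405/460 nm) intensity scored against triamterene as reference fluorophore.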

Assay [7] can be described thus: qHTS assay to test for compound auto fluorescence at 535 nm (green) in HepG2 cell free culture (AID 720686).
A short description of assay [8]: qHTS assay to test for compound auto fluorescence at 460 nm (blue) in HepG2 cells (AID 720687). The method, boiled down:
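HepG2 cells in MEM with 10% FBS, attached overnight at 37 C, were exposed to compound or DMSO for 1 hr at 37 C, 5% CO2. Blue fluorescence was read at 405/460 nm, with triamterene as reference fluorophore.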

The target in assay [9] is Glucocorticoid receptor (Homo sapiens) (UniProt P04150). Nature of the assay: qHTS assay to identify small molecule agonists of the glucocorticoid receptor (GR) signaling pathway (AID 720691; active means well fitted activation curve with a large enough effect in the signal ratio in the repeat runs, not every such curve was filed as active; the % refers to the signal ratio; further: potency means the concentration at half of the fitted maximal effect). The method, boiled down: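 A HeLa cervical cancer line expressing GR and a glucocorticoid response element-driven beta-lactamase gene is treated with compounds for 18 h; LiveBLAzer B/G FRET substrate is then applied and fluorescence read.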

Assay [10] can be described thus: qHTS assay to identify small molecule antagonists of the glucocorticoid receptor (GR) signaling pathway - cell viability counter screen (AID 720693). Further: nearly all actives have a fitted effect of over 55% in size. Further: potency means the concentration at half of the fitted maximal effect.
Assay [11] is described as follows: qHTS assay for identifying genotoxic compounds that show differential cytotoxicity against isogenic chicken DT40 cell lines with known DNA damage response pathways - wild type cell line (AID 743012). Further: nearly all actives have a fitted effect of over 60% in size. Further: potency means the concentration at half of the fitted maximal effect. The procedure, abridged: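 300 wt DT40 cells/well; cpd (DMSO) pintool-transferred after ~0.5 h at 37 C/5% CO2; 40 h incubation; CellTiter-Glo added, 30 min RT; luminescence read.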

A short description of assay [12]: qHTS assay for identifying genotoxic compounds that show differential cytotoxicity against isogenic chicken DT40 cell lines with known DNA damage response pathways - Rev3 mutant cell line (AID 743014). Further: nearly all actives have a fitted effect of over 55% in size. Further: potency means the concentration at half of the fitted maximal effect.
Assay [13] is described as follows: qHTS assay for identifying genotoxic compounds that show differential cytotoxicity against isogenic chicken DT40 cell lines with known DNA damage response pathways - Rad54/Ku70 mutant cell line (AID 743015). Further: nearly all actives have a fitted effect of over 60% in size. Further: potency means the concentration at half of the fitted maximal effect.
Assay [14] can be described thus: qHTS assay to identify small molecule antagonists of the androgen receptor (AR) signaling pathway - cell viability counter screen (AID 743033; further: nearly all actives have a fitted effect of over 45% in size).
Assay [15] in a line: qHTS assay to identify small molecule antagonists of the androgen receptor (AR) signaling pathway using the MDA cell line - cell viability counter screen (AID 743041; further: nearly all actives have a fitted effect of over 45% in size). The procedure, abridged: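 Cytotoxicity counter screen: MDA-kb2 AR-luc cells, compound + R1881, 16 h, 37C, 0% CO2; CellTiter-Fluor added at 15.5 h, fluorescence read after 30 min.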
Assay [16] deals with Glucocorticoid receptor (Homo sapiens) (UniProt P04150). Nature of the assay: qHTS assay to identify small molecule antagonists of the glucocorticoid receptor (GR) signaling pathway (AID 720692; active means well fitted inhibition curve with a large enough effect in the signal ratio in the repeat runs, not every such curve was filed as active; the % refers to the signal ratio). The procedure, abridged: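 GRE-bla HeLa line, dex-stimulated (5 nM final). Compound exposure 18 h, 37 C. Beta-lactamase FRET read after 2 h RT substrate.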
Assay [17] is described as follows: qHTS assay to identify small molecule antagonists of the thyroid receptor (TR) signaling pathway - cell viability counter screen (AID 743064). Further: nearly all actives have a fitted effect of over 50% in size. Further: potency means the concentration at half of the fitted maximal effect. The method, boiled down:
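Compounds were tested on GH3.TRE-Luc cells in the presence of T3 at 1 nM final. Following 23.5 h at 37 °C, cell viability was quantified by CellTiter-Fluor.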

Assay [18] has as its target Androgen receptor (Homo sapiens) (UniProt P10275). The assay can be described thus: qHTS assay to identify small molecule antagonists of the androgen receptor (AR) signaling pathway (AID 743035; active means well fitted inhibition curve with a large enough effect in the signal ratio in the repeat runs, not every such curve was filed as active; the % refers to the signal ratio). The method, boiled down: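 In this cell-based reporter screen, compounds were tested in concentration series against R1881-activated HEK293 cells expressing beta-lactamase under UAS control; after 16 h at 37C, FRET substrate was added and fluorescence read 2 h later.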

The target is the same in assay [19]. The assay can be described thus: qHTS assay to identify small molecule agonists of the androgen receptor (AR) signaling pathway (AID 743036; active means well fitted activation curve with a large enough effect in the signal ratio in the repeat runs, with a control signal flat, not every such curve was filed as active; the % refers to the signal ratio). The method, boiled down: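 Beta-lactamase under UAS control, stably integrated in HEK293 GripTite cells, reports receptor activation. After 16 h compound treatment, cells received FRET substrate for 2 h at room temperature before fluorescence reading.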

The target is the same in assay [20]. The assay can be described thus: qHTS assay to identify small molecule antagonists of the androgen receptor (AR) signaling pathway using the MDA cell line (AID 743042; further: nearly all actives have a fitted effect of over 55% in size). The method, boiled down:
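MDA-kb2 breast carcinoma cells carrying MMTV-luciferase (AR/GR responsive) were co-treated with compounds and the agonist R1881 for 16 h at 37C. Inhibition read as ONE-Glo luminescence; CellTiter-Fluor fluorescence measured in parallel for cytotoxicity.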

Sequence of Androgen receptor (Homo sapiens) (P10275 whole entry, looked up): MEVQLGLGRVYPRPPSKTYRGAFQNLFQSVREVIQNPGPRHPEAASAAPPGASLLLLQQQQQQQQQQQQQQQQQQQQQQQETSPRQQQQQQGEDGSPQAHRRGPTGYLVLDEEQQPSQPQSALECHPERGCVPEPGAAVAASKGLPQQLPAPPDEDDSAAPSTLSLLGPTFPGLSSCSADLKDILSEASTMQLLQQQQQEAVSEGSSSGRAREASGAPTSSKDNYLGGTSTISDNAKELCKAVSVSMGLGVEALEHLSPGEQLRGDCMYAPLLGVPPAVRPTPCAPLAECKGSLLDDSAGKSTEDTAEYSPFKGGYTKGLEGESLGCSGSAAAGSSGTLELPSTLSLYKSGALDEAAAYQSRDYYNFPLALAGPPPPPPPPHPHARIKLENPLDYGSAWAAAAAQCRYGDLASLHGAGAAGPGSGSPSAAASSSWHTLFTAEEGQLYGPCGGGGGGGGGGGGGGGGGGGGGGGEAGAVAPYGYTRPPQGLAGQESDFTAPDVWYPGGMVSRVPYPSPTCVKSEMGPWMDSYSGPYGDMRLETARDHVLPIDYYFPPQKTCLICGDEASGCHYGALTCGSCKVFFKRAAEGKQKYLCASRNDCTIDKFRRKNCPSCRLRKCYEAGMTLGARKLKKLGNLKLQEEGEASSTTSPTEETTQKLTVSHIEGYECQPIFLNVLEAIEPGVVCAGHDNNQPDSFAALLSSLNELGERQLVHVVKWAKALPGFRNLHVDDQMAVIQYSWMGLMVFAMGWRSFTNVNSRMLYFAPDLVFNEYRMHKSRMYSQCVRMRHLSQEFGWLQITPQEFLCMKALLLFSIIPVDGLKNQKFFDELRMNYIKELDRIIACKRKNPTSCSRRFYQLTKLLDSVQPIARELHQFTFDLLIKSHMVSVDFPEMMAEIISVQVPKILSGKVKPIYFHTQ
Sequence of Glucocorticoid receptor (Homo sapiens) (P04150 whole entry, looked up): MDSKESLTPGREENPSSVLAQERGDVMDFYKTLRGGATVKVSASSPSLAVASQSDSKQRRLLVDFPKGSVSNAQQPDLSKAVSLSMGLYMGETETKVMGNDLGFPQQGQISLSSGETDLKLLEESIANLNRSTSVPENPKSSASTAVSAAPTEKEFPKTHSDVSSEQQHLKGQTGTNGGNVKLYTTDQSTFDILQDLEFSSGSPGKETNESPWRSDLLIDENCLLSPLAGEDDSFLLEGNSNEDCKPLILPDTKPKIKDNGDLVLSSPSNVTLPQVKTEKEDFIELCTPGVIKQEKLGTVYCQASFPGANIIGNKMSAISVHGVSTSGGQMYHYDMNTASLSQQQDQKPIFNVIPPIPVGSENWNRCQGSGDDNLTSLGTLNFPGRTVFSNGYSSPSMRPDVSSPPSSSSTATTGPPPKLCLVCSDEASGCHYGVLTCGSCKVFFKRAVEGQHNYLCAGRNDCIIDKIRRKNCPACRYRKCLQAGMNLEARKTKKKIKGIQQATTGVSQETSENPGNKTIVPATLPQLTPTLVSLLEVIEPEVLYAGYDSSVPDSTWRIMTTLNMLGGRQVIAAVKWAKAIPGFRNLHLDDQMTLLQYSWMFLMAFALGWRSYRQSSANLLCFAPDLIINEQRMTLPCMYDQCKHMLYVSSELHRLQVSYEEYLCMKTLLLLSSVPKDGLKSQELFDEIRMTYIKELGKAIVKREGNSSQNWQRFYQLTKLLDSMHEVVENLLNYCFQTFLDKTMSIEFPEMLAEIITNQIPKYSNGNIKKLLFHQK

Consider `c1ccc2c(c1)-c1cccc3c1c-2cc1ccccc13`, for which the Potency result in [1], in assay [2], in assay [3], in [6], in assay [7] and in assay [8] was “inactive” in each case. Further, the Potency entry in [10], in assay [11], in [12], in assay [13], in assay [14] and in assay [15] was “inactive” throughout. Moreover, the outcome in assay [4] and in assay [5] was inactive. Further, the Potency in assay [9] was 21.4 µM [fluorescent] (active) and 49 µM [fluorescent] (active).
Turning to `OCCN1CCNCC1`, the Potency entry in [1], in assay [2], in [3], in assay [6], in [7] and in [8] was “inactive” throughout. The Potency result in assay [9], in assay [16], in assay [10], in assay [13], in assay [14] and in assay [17] was “inactive” each time. Further, the outcome in assay [4] and in [5] was inactive. The Potency in assay [12] is 31.2 µM (active).
For `O=C(O)c1cc(Cl)cc(Cl)c1`, the Potency entry in assay [1], in [2], in assay [3], in [6], in [7] and in assay [8] was “inactive” throughout. Moreover, the Potency result in [9], in assay [10], in assay [11], in assay [12], in assay [13] and in assay [14] was “inactive” throughout. In assay [15], the Potency result was “inactive”. Further, the outcome in [4] and in [5] was inactive.
As for `C/C=C/c1ccc(OCC)c(O)c1`, the Potency result in assay [1], in [2], in assay [3], in [6], in assay [7] and in assay [8] was “inactive” throughout. In addition, the Potency entry in assay [9], in assay [16], in assay [10], in [11], in assay [12] and in assay [13] was “inactive” in each case. The Potency entry in [14] is “inactive”. The outcome in [4] and in assay [5] was inactive.
For the compound `CC(=O)N[C@@H](CS)C(=O)O`, the Potency result in [1], in assay [2], in [3], in [6], in assay [7] and in [8] was “inactive” each time. Further, the Potency result in assay [9], in assay [16], in assay [10], in [11], in assay [12] and in assay [13] was “inactive” each time. The Potency entry in [14], in assay [15] and in [17] was “inactive” throughout. In addition, the outcome in [4] and in assay [5] was inactive.
Consider `CCC(=O)/C=C/C1C(C)=CCCC1(C)C` (centres undefined), for which the Potency entry in assay [1], in [2], in assay [3], in assay [6], in [7] and in assay [8] was “inactive” each time. For the same compound, the Potency entry in [9], in [16], in assay [10], in assay [11], in [12] and in [14] was “inactive” each time. The Potency result in [15] and in [17] was “inactive” throughout. Further, the compound was classed as inactive in [4] and in assay [5]. For the same compound, the Potency entry in assay [13] was “inactive and 61.1 µM (active)”.
As to `CC[C@]1(O)C[C@@H]2CN(CCc3c([nH]c4ccccc34)[C@@](C(=O)OC)(c3cc4c(cc3OC)N(C)[C@H]3[C@@](O)(C(=O)OC)[C@H](OC(C)=O)[C@]5(CC)C=CCN6CC[C@]43[C@@H]65)C2)C1`, the Potency result in assay [1], in assay [2], in assay [3], in [6], in [7] and in assay [8] was “inactive” each time. The Potency result in [9], in assay [10] and in [15] was “inactive” in each case. In addition, the call in assay [4] and in [5] was inactive. The Potency in [11] is 53.1 nM (active) and 29.8 nM (active); in assay [12], 53.1 nM (active) and 29.8 nM (active); in assay [13] it was 75 nM (active) and 53.1 nM (active); in assay [17], 188 nM (active) and 266 nM (active).
As for `C=C(C)C(=O)O`, the Potency entry in assay [1], in assay [2], in assay [3], in assay [6], in assay [7] and in assay [8] was “inactive” each time. Further, the Potency entry in assay [9], in assay [10], in assay [11], in assay [12], in assay [13] and in assay [14] was “inactive” throughout. In addition, the Potency entry in assay [15] and in [17] was “inactive” throughout. Besides, the call in assay [4] and in [5] was inactive.
As for `Cc1occc(=O)c1OC(=O)C(C)C`, the Potency result in assay [1], in [2], in assay [3], in assay [6], in assay [7] and in assay [8] was “inactive” each time. Moreover, the Potency entry in assay [9], in [16], in assay [10], in assay [11], in assay [13] and in assay [14] was “inactive” each time. The Potency entry in [17] is “inactive”. The compound was called inactive in assay [4] and in [5].
With `[Cl][In]([Cl])[Cl]`, the Potency entry in assay [1], in [2], in assay [3], in [6], in assay [7] and in [8] was “inactive” each time. Further, the Potency entry in assay [9], in assay [10], in assay [11], in [12], in assay [13] and in assay [14] was “inactive” each time. In addition, the Potency entry in assay [15] and in assay [17] was “inactive” in each case. For the same compound, the call in assay [4] and in assay [5] was inactive.
For `CC(C)CCCCCCc1ccc(O)cc1`, the Potency entry in [1], in assay [2], in [3], in assay [6], in assay [7] and in assay [8] was “inactive” throughout. Further, the Potency entry in assay [9] and in assay [14] was “inactive” each time. Moreover, the compound was classed as inactive in assay [4] and in assay [5]. For the same compound, the Potency was 25 µM (active) in assay [10]; 21.1 µM (active) and 62.2 µM (active) and 27.3 µM (active) in [11]; 11.9 µM (active) and 17.5 µM (active) and 30.6 µM (active) in assay [12]; 21.1 µM (active) and 62.2 µM (active) and 27.3 µM (active) in assay [13]; 17.5 µM (active) and 24.3 µM (active) in assay [17].
Consider `NC(Cc1ccc(Cl)cc1)C(=O)O` (centres undefined), for which the Potency entry in assay [1], in [2], in [3], in assay [6], in assay [7] and in [8] was “inactive” each time. Besides, the Potency result in [9], in assay [16], in [10], in assay [11], in [13] and in assay [14] was “inactive” throughout. Moreover, the Potency result in assay [17] is “inactive”. Further, the result in assay [4] and in assay [5] was inactive.
As to `COc1ccc(Cc2cnc(N)nc2N)cc1OC`, the Potency entry in assay [1], in assay [2], in assay [3], in assay [6], in [7] and in assay [8] was “inactive” each time. Moreover, the Potency result in assay [9], in assay [10], in assay [14], in [18], in assay [19] and in assay [15] was “inactive” throughout. Also, the Potency result in assay [20] and in [17] was “inactive” throughout. Moreover, the result in [4] and in [5] was inactive.
Regarding `C=C(C)C1CC=C(C)C(OC(C)=O)C1` (centres undefined), the Potency entry in assay [1], in [2], in assay [3], in assay [6], in assay [7] and in assay [8] was “inactive” each time. For the same compound, the Potency entry in [9], in assay [16], in assay [10], in [11], in assay [12] and in [13] was “inactive” throughout. Also, the Potency result in assay [14], in assay [15] and in assay [17] was “inactive” in each case. Moreover, the result in assay [4] and in [5] was inactive.
